High-throughput results: PubChem, several laboratories
HTR2A ag: mouse HTR2A agonism via beta-arrestin recruitment | activation, % at 7.6 µM | hit rate 0.66% among 360,000 | CHO-K1 mHTR2A beta-arrestin complementation, luminescence; percent of 30 µM serotonin response | P35363;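 active = activation above a run cutoff, the mean activation of all tested compounds plus 3 SD, cut at about 14% in these data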;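 also: 0% = plate median of compound wells and 100% = 30 µM serotonin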
VLA-4 inh: inhibition in a human VLA-4 binding assay; hit rate 0.2% among 330,000; VLA-4 expressing cells, ligand binding flow cytometry; inhibition, % (about 7 µM as worked out from the volumes in the protocol); in the data active = inhibition above about 50%
V-ATPase pH: alters yeast V-ATPase proton transport; S. cerevisiae, pHLuorin cytosolic pH fluorescence; response, % at 10 µM; hit rate 0.37% among 350,000; AID 504577; in the data active = response mostly above about 7.3%, no sharp cut-off; inactive = mostly below about 5.4%; also: actives read high
JMJD2C inh: inhibitors of human GASC-1 (JMJD2C) demethylase; Q9H3R0; GST-JMJD2C(1-420) H3K9me3 demethylation, DELFIA europium; hit rate 0.069% among 330,000; inhibition, % at 2.35 µM;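 active = more than half of a compound's replicate wells show inhibition beyond 50%, single wells judged on their own value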;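 also: signal counts dimethyl H3K9 product captured on neutravidin plate; 0% = median of DMSO wells and 100% = 0.3 times that DMSO median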
Target sequence (Q9H3R0 1-420 limits assumed): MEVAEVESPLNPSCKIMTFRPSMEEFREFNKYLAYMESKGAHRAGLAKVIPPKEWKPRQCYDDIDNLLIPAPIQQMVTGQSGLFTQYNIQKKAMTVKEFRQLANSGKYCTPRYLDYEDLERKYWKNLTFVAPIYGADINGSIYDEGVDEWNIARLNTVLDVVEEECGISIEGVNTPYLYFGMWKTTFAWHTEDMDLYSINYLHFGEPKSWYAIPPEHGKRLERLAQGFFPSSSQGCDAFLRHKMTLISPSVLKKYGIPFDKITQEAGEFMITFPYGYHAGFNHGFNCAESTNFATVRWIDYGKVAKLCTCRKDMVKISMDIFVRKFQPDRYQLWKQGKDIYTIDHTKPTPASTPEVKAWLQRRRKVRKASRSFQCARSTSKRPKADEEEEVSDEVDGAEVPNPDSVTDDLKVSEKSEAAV
MEX-5 binding: C. elegans MEX-5 TCR-2 RNA binding activity | AID 1832 | hit rate 0.38% among 300,000 | Q9XUB2 | MEX-5/FITC-TCR2 RNA binding, fluorescence polarization; hits give low values | activity score (negative = inhibition of binding), % at 10 µM;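 active = inhibition past about -25% in most replicates, and total fluorescence under double the plate's negative control median, limit read from the data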;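 also: 0% = DMSO and -100% = 5 µM competing unlabeled TCR2 RNA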
Exocytosis inh: blocks lytic granule exocytosis | TALL-104 LAMP-1 surface exposure, flow cytometry; cells stimulated with thapsigargin and PMA | hit rate 0.66% among 360,000 | inhibition, % at 10 µM;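 active = inhibition above about 55%, limit read from the data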
VATPase regulator: modulates yeast V-ATPase proton transport. shares compounds with V-ATPase pH. S. cerevisiae pHLuorin cytosolic pH. response, % at 10 µM. hit rate 2% among 980; in the data active = response above about 24%;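 also: plate controls were vehicle wells for no effect and positive control wells for full effect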
* hit, by the source's call; i = inactive; ? = inconclusive; . = no result given. An excerpt weighted towards active compounds, which were near 2.2% of everything screened.

SMILES	HTR2A ag	VLA-4 inh	V-ATPase pH	JMJD2C inh	MEX-5 binding	Exocytosis inh	VATPase regulator
COc1ccccc1CNC(=O)COC(=O)/C=C/c1ccc2c(c1)OCO2	-1.1	2.7	-1.1	8.1	.	-5.0	.
Cc1nccn1CC(=O)c1ccc(O)c(O)c1	-1.9	2.0	-4.0	21.6	.	13.7	.
CSc1cccc(NC(=S)NCCCN2CCN(c3ccc(F)cc3)CC2)c1	-6.1	7.2	1.1	5.7	0.4	-1.8	.
Nc1c(C(=O)O)ccc2c1C(=O)c1ccccc1C2=O	-1.6	-4.2	1.8	28.9	-13.1	0.8	.
O=C(N/C(=C\c1ccco1)C(=O)N1CCOCC1)c1ccccc1Cl	-2.9	11.6	2.8	4.4	-3.2	-0.1	.
CCOc1ccc(OCCCC(=O)NC2=NCCS2)cc1	2.7	30.0	4.6	1.0	-3.4	-8.3	.
CCCCN1CC(=O)N2[C@H]3c4ccc(OC)cc4OC[C@@H]3[C@H](c3ccccc3)[C@]2(C)C1=O	-3.5	14.0	-0.7	0.3	.	2.6	.
Cc1c(Cl)cccc1NC(=S)NCCc1ccc(C(F)(F)F)cc1	-5.8	10.7	0.8	71.8	0.1	1.4	.
OC(COc1ccccc1)CN1CCN(C(c2ccccc2)c2ccccc2)CC1 (stereo not given)	-8.2	-10.5	0.1	1.7	2.3	18.3	.
O=C(CCCC(=O)N(c1ccc(F)cc1)C(C(=O)NC1CCCC1)c1ccc(O)cc1)Nc1ccccn1 (stereo not given)	-12.7	-4.8	11.3*	1.6	0.4	39.9	1.2
Cn1c(SCC(=O)NC2(C#N)CCCCC2)nnc1-c1cccnc1	-7.6	-0.3	9.3*	-4.1	1.8	1.1	0.7
O=C(CCN1N=C(c2ccccc2)CCC1=O)NC1CCCCC1	0.1	.	1.6	.	.	2.5	.
O=C(CSc1nc2ccccc2c(=O)n1NC(=O)Cc1ccccc1)NCc1ccccc1	-0.1	6.3	14.6*	15.1	2.6	-2.3	1.6
O=C(NC1CCCCC1)C(c1ccccc1F)n1c(=O)c(-c2cc3ccccc3[nH]2)nc2ccccc21 (stereo not given)	-1.0	.	.	.	.	4.1	.
Cc1cc(C)c2cc(C(=O)N3CCN(c4ncccc4C(F)(F)F)CC3)[nH]c2c1	-1.4	3.9	-7.1	5.0	2.1	-22.6	.
CCOC(=O)c1c(C)[nH]c(C)c1C(=O)COC(=O)/C=C/c1ccc(OC(F)F)cc1	-6.7	8.5	10.2*	5.7	-0.4	-5.7	3.7
O=C(NCC(c1cccs1)N1CCOCC1)c1cccc([N+](=O)[O-])c1 (stereo not given)	-1.8	8.1	53.1*	2.8	-0.6	-2.0	-2.5
Cc1ccc(Cn2c(SCC(=O)N3CC(=O)Nc4ccccc43)nc3ccccc3c2=O)cc1	-0.7	9.0	-1.6	-11.1	2.1	-2.7	.
CCn1nnc(NC(=O)c2ccc(-c3ccc(Cl)cc3)o2)n1	-1.2	-2.9	7.1*	6.1	0.7	-2.1	1.7
Cc1cc(N2CCN(c3ccccn3)CC2)n2nc(C)nc2n1	5.7	18.1	8.4*	16.7	-1.5	4.3	0.5
O=C1C=C(NCc2ccc(Cl)cc2Cl)C2(CCCCC2)O1	-1.0	6.8	10.2*	0.1	1.1	-6.0	3.7
O=S(=O)(c1ccc(OCC(O)CN2CCCC2)cc1)N1CCOCC1 (stereo not given)	-1.8	-1.4	2.0	i	0.5	-0.3	.
NS(=O)(=O)c1ccc(NN=C2CCN(Cc3ccccc3)CC2)c([N+](=O)[O-])c1	-2.2	-4.3	16.1*	4.0	-0.3	-1.3	3.7
CC1CN(C2CCN(C(=O)c3ccccc3)CC2)CC(C)O1 (stereo not given)	1.9	-0.1	9.3*	-1.4	0.8	-5.6	0.7
CCOc1ccc(CN2CCN(Cc3c(C)nn(CC)c3C)CC2CCO)cc1 (stereo not given)	8.8	5.8	-1.1	4.7	-0.5	-3.7	.
SMILES	HTR2A ag	VLA-4 inh	V-ATPase pH	JMJD2C inh	MEX-5 binding	Exocytosis inh	VATPase regulator
CCOC(=O)Cn1c2ccccc2c2nc3ccccc3nc21	-2.0	6.2	-4.3	3.1	-0.4	-0.7	-52.8
Cc1ccc(Cl)cc1N1CCN(C(=O)CNC(=O)c2ccc(Br)o2)CC1	6.9	3.4	8.1*	6.2	.	2.6	5.9
COc1ccc2nc(NC(=O)CSc3nc4ccccc4o3)sc2c1	6.4	0.1	11.7*	-4.3	-1.8	-1.5	0.7
CC(C)(C)C(=O)Nc1ccccc1C(=O)NCCC(=O)Nc1ccccc1	1.4	-10.9	10.6*	-2.5	2.1	-3.0	-1.4
CC1CN(C(=O)c2ccc(C(=O)c3ccccc3)cc2)CC(C)O1 (stereo not given)	3.9	7.4	10.6*	0.0	-2.2	0.1	-1.7
O=C(Nc1cccc(Cl)c1Cl)c1ccccc1OCC(=O)N1CCOCC1	4.0	7.6	11.2*	3.6	-1.4	20.9	-4.5
CCN(CC)C(=O)c1cc2cc([N+](=O)[O-])ccc2s1	2.8	8.1	18.8*	9.1	0.5	-0.7	2.8
CC(C)CC(=O)N1CCN(Cc2ccc(C(F)(F)F)cc2)CC1	3.8	3.4	-2.6	-7.1	0.4	-1.9	.
CN(Cc1ccc(Cl)s1)C(=O)CSc1nnc(C2CC2)n1C1CC1	1.9	3.4	-2.5	-10.1	.	-0.9	.
COc1ccc(S(=O)(=O)N(C)CC(=O)NCCN2CCOCC2)cc1Cl	1.2	6.5	1.4	-4.2	1.6	-2.3	.
N#CC(C#N)=C1C=C2C=C(N3CCCCC3)CCC2CC1 (stereo not given)	.	i	.	3.4	.	.	.
CC(C(=O)Nc1ccc2c(c1)OCO2)c1ccc([N+](=O)[O-])cc1 (stereo not given)	-2.7	-3.1	15.3*	-6.2	-1.7	1.1	1.0
CN(Cc1nc(Cc2ccccc2F)no1)[C@@H]1CS(=O)(=O)C[C@H]1O	8.0	-2.5	-1.4	3.5	0.5	-3.0	.
Cc1nc2ccccc2c(=O)n1-c1ccc(NS(=O)(=O)c2ccc(F)cc2)cc1	-1.5	13.6	-0.3	?	-0.3	2.1	.
O=C(CN1C(=O)CCSc2ccc(S(=O)(=O)N3CCOCC3)cc21)Nc1cccc(F)c1	1.8	6.9	1.5	-8.9	-2.3	-1.8	.
CC(CCl)n1c(=O)c2ccccc2n1C(=O)c1ccccc1 (stereo not given)	2.0	.	.	.	.	-4.5	.
O=C(O)CN(c1cccc(C(F)(F)F)c1)S(=O)(=O)c1ccccc1	0.1	-3.3	8.6*	-2.1	2.2	-3.6	-3.1
CCc1nc2ccc(C(=O)Nc3ccc(NC(C)=O)cc3)cn2c1N(C)CCC(C)C	-2.2	.	.	.	.	-25.7	.
O=C(Cc1ccc2c(c1)OCCO2)N1CCN(S(=O)(=O)c2ccccc2C(F)(F)F)CC1	0.5	10.5	11.7*	6.6	0.4	1.0	0.9
CCCC(O)(c1ccc(OC)cc1)C(CN1CCOCC1)c1ccc(Cl)cc1 (stereo not given)	-12.1	-9.7	11.7*	-11.4	-2.4	3.4	2.0
CCOc1ccc(S(=O)(=O)N2CCN(CC)CC2)cc1NC(=O)c1ccccc1F	-1.3	-2.4	0.8	-11.5	-0.6	12.6	.
